A selection: hits, their analogues and other compounds. The true share with any hit is near 4.8%.
ATXN2 expr inh – reduces ATXN2 reporter expression in HEK-293 cells; HEK-293 ATXN2-luciferase reporter, luminescence, 24 h; Potency, µM (highest dose often 57 µM), without a hit: top-dose activity change, negative = inhibition, most hits filed as inhibitors; 0.72% of 360,000 active; AID 1745845; also: potency is read from the fitted curve at half-maximal effect; % is scaled to controls: 0 for no effect and ±100 for the full control effect; nearly all actives have a fitted effect of over 55% in size
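qHTS (up to 57 uM final) was run with 24 h compound exposure of reporter cells at 37 °C. Each well was multiplexed: SteadyGlo luminescence measured ATXN2-luciferase expression after a fluorogenic Gly-Phe-AFC viability readout (25 uM final).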
USP2a block – inhibitors of human ubiquitin-specific protease USP2a; Potency, µM (doses to about 38.3 µM), for the others: at the highest dose activity change, negative = inhibition, actives largely listed as inhibitors; USP2 core, Ub-CHOP2 coupled fluorogenic reporter, 485/531; 0.01% of 330,000 active; O75604;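 also: potency is read from the fitted curve at half-maximal effect; plate controls were DMSO wells for no effect and full inhibition by NEM control for full effect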
Target sequence (O75604 whole entry, looked up): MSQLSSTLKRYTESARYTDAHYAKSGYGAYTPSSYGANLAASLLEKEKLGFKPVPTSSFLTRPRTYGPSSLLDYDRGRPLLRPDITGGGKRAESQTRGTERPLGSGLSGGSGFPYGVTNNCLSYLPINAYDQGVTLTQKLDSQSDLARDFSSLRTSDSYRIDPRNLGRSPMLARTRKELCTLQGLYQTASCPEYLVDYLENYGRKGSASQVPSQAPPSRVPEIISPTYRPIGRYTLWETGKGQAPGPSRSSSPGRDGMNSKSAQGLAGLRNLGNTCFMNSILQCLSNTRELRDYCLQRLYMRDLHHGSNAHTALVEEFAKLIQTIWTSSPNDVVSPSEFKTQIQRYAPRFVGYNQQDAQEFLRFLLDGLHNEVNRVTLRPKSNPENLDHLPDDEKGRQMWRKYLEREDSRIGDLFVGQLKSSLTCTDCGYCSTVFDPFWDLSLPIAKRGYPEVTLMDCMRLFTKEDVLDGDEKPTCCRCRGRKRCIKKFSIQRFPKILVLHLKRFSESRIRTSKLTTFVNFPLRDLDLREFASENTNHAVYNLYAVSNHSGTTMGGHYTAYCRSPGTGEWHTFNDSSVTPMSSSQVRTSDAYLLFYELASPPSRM
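Cell-free coupled assay: 10nM USP2 core preincubated 30min RT with compound in Tris-HCl pH 8.0/CaCl2/CHAPS buffer, then 25nM Ub-CHOP2 and 25nM reporter substrate; fluorescence (Ex 485/Em 531) read after 60min RT, normalized to NEM inhibition, concentration-response curves fitted.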
IL-1B inflam inh – inhibitors of inflammasome signaling (IL-1 beta secretion); THP-1 LPS/ATP IL-1B secretion, AlphaLISA, 16 h; active compounds read low; activity change, % at 57.5 µM; 4.7% of 360,000 active; AID 743279; in the data active = activity change below about -50%; inconclusive = mostly about -30% to -49%; also: % is scaled to controls: 0 for no effect and ±100 for the full control effect
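THP-1 cells pretreated 1 hr with compounds (up to 57.5 uM final), then stimulated with LPS (250 ng/mL final) plus ATP (1.25 mM final); secreted IL-1B measured by AlphaLISA after 16 hr, decreased signal indicating inhibition.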
USP1-UAF1 inh – USP1/UAF1 (human) deubiquitinase inhibition; Potency, µM (titrated, usually from 57.1 µM), for the others: at the top dose activity change, negative = inhibition, actives largely listed as inhibitors; recombinant USP1/UAF1, Ub-Rhodamine cleavage fluorescence; O94782; AID 743255; 0.23% of 390,000 active; also: potency is read from the fitted curve at half-maximal effect; % is scaled to controls: 0 for no effect and ±100 for the full control effect; nearly all actives have a fitted effect of over 60% in size
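In this screen, compounds sit with the deubiquitinase complex (1nM) for 15 min at room temperature before Ub-Rho is added at 150nM final. Fluorescence rise is then followed for 6 reads every 60 seconds.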
ATXN viability – viability counter-screen for ATXN expression inhibitors | S2 cells (HEK-293 line with an ATXN2-luciferase reporter) viability, CellTiter-Fluor protease fluorescence, 24 h | Potency, µM (series often up to 56.7 µM), actives largely listed as cytotoxic | 0.49% of 400,000 active | AID 651635; also: potency is read from the fitted curve at half-maximal effect; nearly all actives have a fitted effect of over 40% in size
* marks the source's active call; other numbers are inactive results; i = inactive; ? = inconclusive; · = not tested or not shown; [ ] = dose if it differs, or a comment. Unless noted, calls follow the shape of the dose curve; as a rule, active = well fitted curve in the direction sought with a large enough effect; inconclusive = small, poorly fitted or top-dose-only effect, or another doubt; inactive = no such curve, though single readings can be large; an effect the other way counts as inactive or inconclusive.

SMILES	ATXN2 expr inh	USP2a block	IL-1B inflam inh	USP1-UAF1 inh	ATXN viability
COc1ccc(C(=O)/C=C/c2ccsc2)cc1CSCC(=O)O	-1.5%	-1.5%	-68.6*	-4.0%	i
COc1cc(OC)c(C#N)c(S(=O)(=O)Cc2ccccc2)c1	-3.6%	0.5%	-20.7	-12.9%	i
CCOC(=O)c1c(NC(C)=O)c2c3c(sc2n1Cc1nc(-c2cccc(C)c2)oc1C)CCCC3	·	·	·	-9.2%	·
CCCn1c(SCC(=O)Nc2ccccc2C(=O)NC2CC2)n[nH]c1=O	-8.7%	1.1%	0.0	-13.1%	i
CCN(CC)CCNC(=O)c1ccc(NC(=O)c2cn(-c3ccccc3)nc2-c2cccs2)cc1	?	-1.1%	?	-19.6%	·
Cc1cc(=O)oc2c(C(=O)/C=C/c3ccccc3)c(O)ccc12	0.8%	0.5%	9.6	-6.6%	i
N=c1n(CC(=O)c2ccc([N+](=O)[O-])cc2)c2ccccc2n1Cc1ccccc1Cl	?	0.0%	-59.9*	-1.8%	?
CCCOc1ccc(/C(O)=C2/C(=O)C(=O)N(CCCn3ccnc3)C2c2ccc(C)o2)cc1 (stereo not drawn)	-10.8%	3.4%	1.3	-12.4%	i
CCn1c(=O)n(CC)c2cc(N3CCCC3)c(NC(=O)c3ccccc3OC)cc21	-28.3%	-0.9%	-52.7*	-20.1%	?
Cc1ccc(C(C)(C)C)cc1S(=O)(=O)Nc1nc2ccccc2nc1Cl	?	-10.1%	-14.2	-19.6%	i
COc1ccc(C(C#N)=C2C=CC(=NO)C=C2)cc1	56.3%	0.7%	-100.9*	-11.4%	?
CC(=O)N1c2ccc(S(=O)(=O)NCC3CCC(C(=O)Nc4cc(C)ccn4)CC3)cc2CC1C (stereo not drawn)	?	2.8%	-78.5*	-2.2%	i
COc1ccc([C@@H]2CNC(=O)C2)cc1OC1CCCC1	3.4%	·	·	·	·
COc1cccc(CNC(C)(C)CO)c1OCc1ccc(Cl)cc1	-16.6%	4.3%	-57.1*	-17.4%	i
COc1ccc(-c2cn(-c3ccccc3)nc2C(=O)O)cc1OC	·	5.4%	-4.6	-4.9%	i
COc1ccc(C)cc1NC(=O)Cn1c(=O)oc2cc(S(=O)(=O)N3CCCCCC3)ccc21	·	·	·	-9.5%	·
CCc1nc2c(OCc3ccc(Cl)cc3Cl)cccn2c1N(C)C(=O)C1CC1	?	·	-11.7	·	17.8µM*
Cc1ccc(S(=O)(=O)N2CCN(C(=O)CCCOc3ccc(Cl)cc3C)CC2)cc1	?	2.5%	-62.1*	-18.0%	i
CC(C)(C)NC(=O)C(c1cccc2ccccc12)n1c(=O)c(-c2cc3ccccc3[nH]2)nc2ccccc21 (stereo not drawn)	·	·	138.2	·	·
COc1ccc2c3c([nH]c2c1)[C@H]1C[C@H]2[C@H](C[C@@H](O)[C@H](OC)[C@H]2C(=O)O)CN1CC3	-31.2%	5.8%	-81.6*	?	i
CN1C(=O)/C(=N\OC(=O)c2cccc3ccccc23)c2ccccc21	5.1%	0.7%	-99.6*	-6.9%	i
CCCC(=O)NC(c1cccs1)c1cc(Cl)c2cccnc2c1O (stereo not drawn)	-22.3%[11.3 µM]	3.8%	88.9	-4.8%	i
CC(C)C(=O)NC(c1cccs1)c1cc([N+](=O)[O-])c2cccnc2c1O (stereo not drawn)	?	-8.6%	-12.5	-10.2%	i
Brc1cccc(-c2nn(-c3ccccc3)c3c2cnc2cc4c(cc23)OCO4)c1	5.9%	·	·	-20.1%	i
COc1ccc(S(=O)(=O)N2CCOCC2)cc1NC(=O)CCCOc1ccc(C(C)=O)cc1	·	·	10.2	-18.5%	i
CC(C)C[C@@H](COCc1cccc(Cl)c1)N1CCN(C(=O)c2ccc(C(F)(F)F)cc2)CCC1=O	?	·	-50.5*	·	·
CN(C)C(=O)c1ccc(NC(=O)c2cc(-c3ccco3)nc3ccccc23)cc1	0.8%	2.6%	0.0	-14.6%	i
CCOCN(C(=O)Cn1cnc2cc(C)c(C)cc21)c1c(C)cccc1CC	-19.1%	·	·	-15.0%	28.2µM*
CC1CCC2C(=O)N(c3ccc(C(=O)Oc4cccc5cccnc45)cc3)C(=O)C2C1 (stereo not drawn)	-38.2%	0.4%	-85.6*	-24.0%	·
COc1ccc(C(CCNC(C)c2ccccc2)C(C)C)cc1 (stereo not drawn)	-24.9%	2.1%	·	-14.1%	i
